High-throughput results: PubChem BioAssay, several laboratories
In the library only some 12% were active in any assay of this set; here they are far more common.
Insulin prom inh: TRM-6 insulin promoter activity inhibition | actives 0.9% (n = 130,000) | TRM-6 cells (human fetal islet line), insulin promoter-eGFP reporter, imaging; reporter expression induced with tamoxifen | inhibition, % at 2 µM;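 active = inhibition above the mean plus 3 SD, with well images judged a real hit on visual review, cut at about 60% in these data, passing the limit was not always enough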
WT yeast gro inh: growth inhibition of WT yeast, mitochondrial fusion screen. actives 2.1% (n = 190,000). mitochondrial fusion phenotypic screen, WT strain. inhibition, % at 10 µM; in the data active = inhibition above about 58%; tested in S. cerevisiae
Cl transport mod: KCC2 (human) Cl- transport modulation | B-score of Tl+ flux slope (higher = more flux/activation; lower = inhibition) at 10 µM | KCC2 cells, thallium flux FluoZin-2 fluorescence | actives 2.2% (n = 190,000) | Q9H2X9;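 active = thallium flux slope and its plate-corrected score both differing from the plate sample mean at a set confidence after two filtering rounds, in either direction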;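 also: slope of fluorescence scaled to starting intensity during 10 to 20 s after thallium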
ROMK mod: modulates human ROMK potassium channel activity; B-score at 10 µM; AID 1918; P48048; actives 2% (n = 130,000); Tet-inducible ROMK, thallium flux fluorescence; actives lie on both sides;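 active = signal ratio slope over the read window, or its plate-corrected B-score, at least 3 SD from the plate mean, either direction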;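 also: B-score of the F/F0 ratio slope over 7 to 12 s after thallium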
Target sequence (P48048 whole entry, looked up): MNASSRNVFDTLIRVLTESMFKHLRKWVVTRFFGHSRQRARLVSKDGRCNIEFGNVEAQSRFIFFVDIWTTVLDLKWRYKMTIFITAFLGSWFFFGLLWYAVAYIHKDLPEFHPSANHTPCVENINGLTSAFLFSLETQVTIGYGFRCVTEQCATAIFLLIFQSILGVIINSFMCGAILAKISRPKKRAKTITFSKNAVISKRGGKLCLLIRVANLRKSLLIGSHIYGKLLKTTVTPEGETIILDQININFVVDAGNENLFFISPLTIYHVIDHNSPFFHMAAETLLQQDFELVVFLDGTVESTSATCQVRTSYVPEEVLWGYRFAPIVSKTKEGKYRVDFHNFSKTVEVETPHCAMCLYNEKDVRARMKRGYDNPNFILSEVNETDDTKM
Ins promoter up: MIN6 insulin promoter up-regulation; MIN6 insulin promoter-GFP reporter, high-content imaging; hits give high values; z-score at 5 µM; actives 0.3% (n = 190,000);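 active = z-score above 3 at 5 µM with at least 500 cells counted in the well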
Lmaj promast: inhibitors of Leishmania major promastigote growth; Leishmania major promastigotes, resazurin fluorescence viability; inhibition, % at 10 µM; actives 9% (n = 200,000); AID 1063; in the data active = inhibition above about 50%;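 also: promastigotes grown with compound for 44 hours at 28 °C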
Active calls of the source: *; u = inconclusive; x = not tested or not shown.

SMILES	Insulin prom inh	WT yeast gro inh	Cl transport mod	ROMK mod	Ins promoter up	Lmaj promast
O=C(C(Cc1ccccc1)n1cccc1)N1CCCCCC1 (stereo not drawn)	x	5	-0.076	x	2.2	3
Cc1ccc(NC(=O)C2CCCN2S(=O)(=O)c2cccc3cccnc23)cc1F (stereo not drawn)	x	3	-0.12	x	2	6
COC(=O)c1ccc(/C=N\NC(=O)c2ccc(C)cc2Cl)cc1	25	4	x	x	x	-5
O=C(NCc1ccccc1)c1ccc(Br)o1	35	-12	-0.082	-0.33	0.19	-7
CCOC(=O)c1cc2c(ccn2C)n1CC(=O)N(CC)CC	x	-18	-0.64	0.14	0.17	-3
c1ccc(COc2cccc(CNCc3cccnc3)c2)cc1	x	2	-0.66	-0.75	0.04	98*
Cc1ccccc1OCC(=O)N1N=C(c2cccnc2)CC1(O)C(F)(F)F (stereo not drawn)	-28	-9	-0.36	x	x	51*
N=c1ncn(CC(O)CN2CCOCC2)c2nc(N3CCOCC3)[nH]c12 (stereo not drawn)	-83	-5	1.9	-0.16	-0.1	6
COc1ccc2[nH]c(C)c(CCN(Cc3cccs3)C(=S)Nc3ccccc3)c2c1	x	42	0.0043	x	0.36	46
CCCCNC(=O)C1CCN(Cc2ccc(OCc3ccccc3)cc2)CC1	-42	0	-0.3	-2.1	-0.62	82*
O=C(Nc1nc(-c2ccccc2)c(-c2ccccc2)s1)c1ccc(S(=O)(=O)N2CCCC2)cc1	x	-8	x	x	0.27	98*
O=C(NC1CCCC1)C1CCC(=O)N1C1CCCC1 (stereo not drawn)	6	12	x	x	-0.15	12
CC(C)=C1C2CCC1C(C(=O)Nc1sc(C)c(-c3ccc(C(C)C)cc3)c1C(N)=O)C2C(=O)O (stereo not drawn)	-23	62*	-1.6	0.27	0.04	31
CC[n+]1ccccc1/C=C/c1ccc(N(C)C)cc1	-200	2	1	x	u	96*
O=C(NCc1ccc(F)cc1)c1ccc(N2CCc3ccccc32)c([N+](=O)[O-])c1	-3	23	-1.4	-1.2	-0.24	92*
O=C(CNC(=O)c1ccccc1F)N/N=C/c1cc(Br)ccc1OC(=O)/C=C/c1ccco1	-15	15	-0.39	-0.13	0.18	87*
CCOC(=O)c1c(C)[nH]c(C(=O)COC(=O)c2ccncc2)c1C	x	-5	-0.01	x	-0.63	-1
O=C(NCCCN1CCOCC1)c1ccc(CSCc2cccc(Cl)c2)o1	7	-6	-0.76	x	-1.2	71*
CCN1CCN(C(=O)CCCn2c(C)c3cnn(-c4ccccc4)c(=O)c3c2C)CC1	x	-9	0.19	x	-1.5	69*
Cc1noc(C)c1COc1ncnc2ccccc12	-7	-8	-0.011	1	-0.96	-5
CCOCCCNCc1ccc(OCc2ccccc2Cl)cc1	-100	53	0.0028	-1	-0.38	100*
CCC(CO)NCc1ccc(OC2CCCC2)cc1 (stereo not drawn)	-19	-4	-0.14	x	-0.17	86*
O=C(Nc1ccc(Cl)c(S(=O)(=O)N2CCOCC2)c1)c1ccccc1-c1ccc(C(F)(F)F)cc1	32	7	0.19	-0.25	-1.2	99*
COc1cc(C(=O)Nc2nc(-c3cc(C)ccc3C)c(C)s2)ccc1OCC(=O)Nc1ccc(F)cc1	x	7	-0.22	0.13	-1.4	-3
CCN1CCN(CC(O)COc2ccc(C)c(C)c2)CC1 (stereo not drawn)	0	5	-0.13	0.24	-0.53	84*
SMILES	Insulin prom inh	WT yeast gro inh	Cl transport mod	ROMK mod	Ins promoter up	Lmaj promast
CC(C)c1ccc(NC(=O)Cn2cccc2C2=NC(c3ccccc3)CO2)cc1 (stereo not drawn)	-58	7	0.68	0.53	0.41	87*
Cc1ccc(S(=O)OCC(=O)Nc2cc(Cl)ccc2N2CCOCC2)cc1 (stereo not drawn)	7	-5	-0.85	-0.021	0.18	99*
Cc1nn(CC(=O)Nc2cccc(S(N)(=O)=O)c2)c(C)c1[N+](=O)[O-]	7	14	0.027	0.87	0	63*
Cc1ccc(S(=O)(=O)/C(C#N)=C/c2c(N3CC(C)OC(C)C3)nc3c(C)cccn3c2=O)cc1 (stereo not drawn)	3	27	-2.9	-0.91	-0.36	97*
COc1ccc(-n2nnnc2SCC(=O)N2C(C)CCCC2C)c(OC)c1 (stereo not drawn)	20	2	-0.54	x	-0.03	0
Cc1nn(C(=O)c2nn(C)cc2Cl)c(C)c1Br	-54	8	1.1	x	0.97	44
C=C(C)c1cccc(C(C)(C)NC(=O)Nc2ncccn2)c1	3	2	x	0.0061	-0.99	33
